# Source: ChEMBL document CHEMBL3988442, “University of Dundee, Small-Polar-MMV Screening Library” (2021)
# For some of these results: Entries with a potency or affinity are not part of this list.
# Assays:
# [1] = biological target: T1, Methionyl-tRNA synthetase, putative (Leishmania donovani (strain BPK282A1)) (UniProt E9BF75); assay: Leishmania donovani Methionine tRNA synthetase (LdMetRS):v7. Dose response assay; format: functional; design: conc 80 nM, time 150 minutes
# T1 sequence (whole entry): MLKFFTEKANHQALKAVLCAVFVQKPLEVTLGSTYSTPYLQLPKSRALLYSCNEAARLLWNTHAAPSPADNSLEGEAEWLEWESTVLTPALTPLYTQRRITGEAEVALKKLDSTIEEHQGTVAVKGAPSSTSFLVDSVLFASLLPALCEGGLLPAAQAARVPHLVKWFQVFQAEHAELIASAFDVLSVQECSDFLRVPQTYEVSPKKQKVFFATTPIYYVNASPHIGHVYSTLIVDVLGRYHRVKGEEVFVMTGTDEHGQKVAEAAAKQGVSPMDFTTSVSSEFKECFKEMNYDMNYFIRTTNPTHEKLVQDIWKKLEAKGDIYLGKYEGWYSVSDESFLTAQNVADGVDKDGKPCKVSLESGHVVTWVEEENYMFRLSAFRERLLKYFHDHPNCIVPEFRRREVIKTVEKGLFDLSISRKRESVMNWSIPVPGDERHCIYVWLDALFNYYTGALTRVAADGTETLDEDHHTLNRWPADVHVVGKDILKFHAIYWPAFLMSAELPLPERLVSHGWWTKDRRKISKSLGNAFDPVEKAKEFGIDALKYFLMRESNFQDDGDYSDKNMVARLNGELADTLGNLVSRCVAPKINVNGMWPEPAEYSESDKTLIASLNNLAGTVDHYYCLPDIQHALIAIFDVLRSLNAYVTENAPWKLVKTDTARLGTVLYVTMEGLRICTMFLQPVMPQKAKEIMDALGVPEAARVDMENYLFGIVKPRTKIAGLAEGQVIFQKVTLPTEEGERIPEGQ
# [2] = biological target: Protein translocase subunit SecA (Escherichia coli (strain K12)) (UniProt P10408); assay: Assay to Identify E. coli SecA ATPase Inhibitors; format: functional; design: scale not given: direction of the effect not stated beside the values; details: 30 µM
# [3] = biological target: T2, Ubiquitin-activating enzyme e1, putative (Leishmania donovani (strain BPK282A1)) (UniProt E9BSI1); assay: Leishmania donovani Ubiquitin Activating Enzyme (LdE1); format: functional; design: scale not given: direction of the effect not stated beside the values; details: 30 µM
# T2 sequence (whole entry): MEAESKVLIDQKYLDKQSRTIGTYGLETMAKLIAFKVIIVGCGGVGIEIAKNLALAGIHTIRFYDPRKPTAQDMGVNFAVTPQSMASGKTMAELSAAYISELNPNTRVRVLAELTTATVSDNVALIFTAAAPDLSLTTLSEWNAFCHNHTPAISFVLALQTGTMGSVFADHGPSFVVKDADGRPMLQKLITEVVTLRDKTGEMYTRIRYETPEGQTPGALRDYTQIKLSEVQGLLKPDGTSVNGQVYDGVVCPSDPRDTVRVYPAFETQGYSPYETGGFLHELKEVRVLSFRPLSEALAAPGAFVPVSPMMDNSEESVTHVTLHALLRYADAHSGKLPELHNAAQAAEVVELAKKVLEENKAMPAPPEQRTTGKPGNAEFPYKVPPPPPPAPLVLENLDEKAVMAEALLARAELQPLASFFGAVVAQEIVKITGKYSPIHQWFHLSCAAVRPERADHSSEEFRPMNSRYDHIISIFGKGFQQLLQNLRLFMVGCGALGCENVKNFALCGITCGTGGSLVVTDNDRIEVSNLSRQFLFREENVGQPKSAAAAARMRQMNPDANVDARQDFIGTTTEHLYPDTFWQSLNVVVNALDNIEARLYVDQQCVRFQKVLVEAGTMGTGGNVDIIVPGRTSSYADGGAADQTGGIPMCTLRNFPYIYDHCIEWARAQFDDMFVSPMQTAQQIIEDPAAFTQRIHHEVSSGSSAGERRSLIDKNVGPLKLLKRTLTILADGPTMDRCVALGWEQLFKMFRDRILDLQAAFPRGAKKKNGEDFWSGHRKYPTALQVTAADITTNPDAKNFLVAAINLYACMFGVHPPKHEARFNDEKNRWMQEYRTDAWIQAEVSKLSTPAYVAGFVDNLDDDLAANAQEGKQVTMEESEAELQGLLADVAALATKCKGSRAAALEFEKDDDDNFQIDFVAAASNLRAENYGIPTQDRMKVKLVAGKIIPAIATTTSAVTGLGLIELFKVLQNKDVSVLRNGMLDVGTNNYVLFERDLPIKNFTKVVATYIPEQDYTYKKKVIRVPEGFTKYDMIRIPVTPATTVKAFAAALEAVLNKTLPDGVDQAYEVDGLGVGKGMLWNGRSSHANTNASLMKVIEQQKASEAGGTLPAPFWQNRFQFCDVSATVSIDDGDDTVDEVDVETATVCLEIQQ
# [4] = biological target: AMP-activated protein kinase, AMPK (Homo sapiens) (UniProt P54646+O43741+P54619+Q9UGJ0+Q9Y478+Q13131+Q9UGI9); assay: AMP-dependent Kinase enzyme assay. An in vitro enzyme assay that detects ADP turnover that is directly proportional to AMPK activity. This uses naive AMPK that is activated during the assay with MK-8722; format: functional; design: scale not given: direction of the effect not stated beside the values; details: 30 µM
# [5] = biological target: Sialic acid-binding Ig-like lectin 9 (Homo sapiens) (UniProt Q9Y336); assay: Hs-Siglec9 ALPHAscreen SOP 20170721; design: scale not given: direction of the effect not stated beside the values; details: 10 µM
# [6] = test system: Trypanosoma cruzi; assay: Trypanosoma cruzi phosphomannomutase and mannose-1-phosphate guanylyltransferase assay; format: functional; design: scale not given: direction of the effect not stated beside the values; details: 10 µM
# [7] = biological target: T3, Arginase-2, mitochondrial (Homo sapiens) (UniProt P78540); assay: in vitro enzyme assay to detect the production of urea directly proportional to the activity of Arginase II; format: functional; design: scale not given: in the data most compounds retested in dose-response had high values; details: 33.3 µM
# T3 sequence (whole entry): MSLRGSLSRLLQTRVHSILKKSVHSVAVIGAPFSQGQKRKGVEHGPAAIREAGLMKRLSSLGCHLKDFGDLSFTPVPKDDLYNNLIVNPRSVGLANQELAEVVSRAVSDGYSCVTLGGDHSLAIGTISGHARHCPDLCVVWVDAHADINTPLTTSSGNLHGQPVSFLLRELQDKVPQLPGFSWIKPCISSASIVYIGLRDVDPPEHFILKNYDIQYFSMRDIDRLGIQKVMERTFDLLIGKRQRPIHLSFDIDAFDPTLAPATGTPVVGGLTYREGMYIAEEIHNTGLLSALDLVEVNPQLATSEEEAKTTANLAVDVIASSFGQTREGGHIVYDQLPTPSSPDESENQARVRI
# [8] = biological target: T4, Proteasome subunit beta (Trypanosoma cruzi) (UniProt O96673); assay: Trypanosoma cruzi proteasome chymotrypsin-like activity (TcProtChymo) assay.; format: functional; design: scale not given: in the data most compounds retested in dose-response had high values; details: 9.37 µM
# T4 sequence (whole entry): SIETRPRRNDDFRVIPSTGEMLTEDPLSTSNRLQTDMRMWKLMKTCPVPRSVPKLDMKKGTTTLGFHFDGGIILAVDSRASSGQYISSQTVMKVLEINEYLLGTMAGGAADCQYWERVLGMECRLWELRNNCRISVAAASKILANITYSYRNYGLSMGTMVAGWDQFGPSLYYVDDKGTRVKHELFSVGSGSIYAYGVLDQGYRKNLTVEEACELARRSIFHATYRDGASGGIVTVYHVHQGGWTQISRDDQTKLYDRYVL
# [9] = species on record: Homo sapiens; assay: To identify inhibition of the IFN signalling (Jak-Stat) pathway via expression of an eGFP reporter gene under the control of an IFN-stimulated response element (ISRE) containing MxA promoter.; format: functional; design: scale not given: direction of the effect not stated beside the values; details: 30 µM
# [10] = biological target: T5, Tyrosyl-tRNA synthetase, putative (Trypanosoma cruzi (strain CL Brener)) (UniProt Q4DSP6); assay: Trypanosoma cruzi tyrosyl tRNA synthetase (TcYRS) _High Tyrosine SOP; format: functional; design: scale not given: in the data most compounds retested in dose-response had high values; details: 30 µM
# T5 sequence (whole entry): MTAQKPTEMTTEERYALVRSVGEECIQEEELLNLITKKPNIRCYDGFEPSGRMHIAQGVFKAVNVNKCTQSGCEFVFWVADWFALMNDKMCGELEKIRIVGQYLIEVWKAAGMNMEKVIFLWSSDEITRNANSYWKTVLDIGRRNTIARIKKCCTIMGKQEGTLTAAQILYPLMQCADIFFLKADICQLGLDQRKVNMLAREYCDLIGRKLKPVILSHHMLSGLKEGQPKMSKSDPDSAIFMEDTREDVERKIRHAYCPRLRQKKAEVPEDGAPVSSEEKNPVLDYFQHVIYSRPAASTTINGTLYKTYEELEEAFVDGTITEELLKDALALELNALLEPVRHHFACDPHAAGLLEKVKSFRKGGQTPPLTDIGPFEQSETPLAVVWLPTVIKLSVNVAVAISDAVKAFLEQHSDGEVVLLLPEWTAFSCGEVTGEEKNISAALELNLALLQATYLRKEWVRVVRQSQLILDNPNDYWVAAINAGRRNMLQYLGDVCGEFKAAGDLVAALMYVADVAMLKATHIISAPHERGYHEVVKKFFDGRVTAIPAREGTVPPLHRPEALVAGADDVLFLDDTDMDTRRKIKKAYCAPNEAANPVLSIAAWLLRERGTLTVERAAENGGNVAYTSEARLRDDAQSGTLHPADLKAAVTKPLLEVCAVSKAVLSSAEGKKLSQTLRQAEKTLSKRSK
# [11] = biological target: T5, Tyrosyl-tRNA synthetase, putative (Trypanosoma cruzi (strain CL Brener)); assay: Trypanosoma cruzi tyrosyl tRNA synthetase (TcYRS) SOP; format: functional; design: scale not given: direction of the effect not stated beside the values; details: 30 µM
# [12] = biological target: Chromo domain-containing protein 1 (Saccharomyces cerevisiae (strain ATCC 204508 / S288c) (Baker's yeast)) (UniProt P32657); assay: ScCHD-1 Enzyme Inhibition Assay; format: functional; design: scale not given: in the data most compounds retested in dose-response had high values; details: 30 µM
# Chromo domain-containing protein 1 (Saccharomyces cerevisiae (strain ATCC 204508 / S288c) (Baker's yeast)), sequence (P32657 whole entry, the tested form may be a part): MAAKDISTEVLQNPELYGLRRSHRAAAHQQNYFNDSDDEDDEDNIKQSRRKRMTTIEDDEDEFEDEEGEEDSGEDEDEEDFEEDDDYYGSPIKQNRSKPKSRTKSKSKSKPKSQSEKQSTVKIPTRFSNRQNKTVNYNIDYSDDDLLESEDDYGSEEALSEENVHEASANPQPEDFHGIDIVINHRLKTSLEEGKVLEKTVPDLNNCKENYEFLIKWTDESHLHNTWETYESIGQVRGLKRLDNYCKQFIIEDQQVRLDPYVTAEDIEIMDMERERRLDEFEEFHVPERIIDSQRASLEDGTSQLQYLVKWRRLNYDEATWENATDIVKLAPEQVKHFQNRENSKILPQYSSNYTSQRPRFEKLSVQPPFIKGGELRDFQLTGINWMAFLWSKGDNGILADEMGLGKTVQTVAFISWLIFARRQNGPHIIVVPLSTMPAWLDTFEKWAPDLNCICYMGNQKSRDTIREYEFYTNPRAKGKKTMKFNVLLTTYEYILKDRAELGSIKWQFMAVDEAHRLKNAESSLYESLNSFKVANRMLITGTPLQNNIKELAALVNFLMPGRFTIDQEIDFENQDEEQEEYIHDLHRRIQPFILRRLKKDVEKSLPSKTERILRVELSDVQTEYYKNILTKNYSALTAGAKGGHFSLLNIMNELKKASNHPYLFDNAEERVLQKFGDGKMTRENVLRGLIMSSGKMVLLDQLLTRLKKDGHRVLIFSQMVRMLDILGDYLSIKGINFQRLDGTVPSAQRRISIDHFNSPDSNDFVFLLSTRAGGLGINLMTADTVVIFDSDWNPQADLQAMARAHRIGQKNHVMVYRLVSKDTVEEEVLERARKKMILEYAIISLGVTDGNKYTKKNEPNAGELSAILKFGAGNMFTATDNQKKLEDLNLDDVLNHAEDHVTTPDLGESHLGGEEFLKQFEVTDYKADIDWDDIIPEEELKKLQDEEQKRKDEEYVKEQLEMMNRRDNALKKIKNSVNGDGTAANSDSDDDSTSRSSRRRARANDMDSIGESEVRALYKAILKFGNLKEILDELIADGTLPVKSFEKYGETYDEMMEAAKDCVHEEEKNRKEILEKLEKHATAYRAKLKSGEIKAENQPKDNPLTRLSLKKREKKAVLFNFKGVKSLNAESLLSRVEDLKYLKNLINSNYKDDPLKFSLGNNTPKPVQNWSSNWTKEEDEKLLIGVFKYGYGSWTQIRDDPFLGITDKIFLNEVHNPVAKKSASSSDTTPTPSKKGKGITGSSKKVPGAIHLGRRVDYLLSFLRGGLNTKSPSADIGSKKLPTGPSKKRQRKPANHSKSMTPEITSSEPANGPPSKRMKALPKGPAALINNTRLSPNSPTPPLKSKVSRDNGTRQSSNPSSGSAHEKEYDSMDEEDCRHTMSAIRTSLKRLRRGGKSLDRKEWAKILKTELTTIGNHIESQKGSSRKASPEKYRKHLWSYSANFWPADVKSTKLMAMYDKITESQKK
# Protein translocase subunit SecA (Escherichia coli (strain K12)), sequence (P10408 whole entry): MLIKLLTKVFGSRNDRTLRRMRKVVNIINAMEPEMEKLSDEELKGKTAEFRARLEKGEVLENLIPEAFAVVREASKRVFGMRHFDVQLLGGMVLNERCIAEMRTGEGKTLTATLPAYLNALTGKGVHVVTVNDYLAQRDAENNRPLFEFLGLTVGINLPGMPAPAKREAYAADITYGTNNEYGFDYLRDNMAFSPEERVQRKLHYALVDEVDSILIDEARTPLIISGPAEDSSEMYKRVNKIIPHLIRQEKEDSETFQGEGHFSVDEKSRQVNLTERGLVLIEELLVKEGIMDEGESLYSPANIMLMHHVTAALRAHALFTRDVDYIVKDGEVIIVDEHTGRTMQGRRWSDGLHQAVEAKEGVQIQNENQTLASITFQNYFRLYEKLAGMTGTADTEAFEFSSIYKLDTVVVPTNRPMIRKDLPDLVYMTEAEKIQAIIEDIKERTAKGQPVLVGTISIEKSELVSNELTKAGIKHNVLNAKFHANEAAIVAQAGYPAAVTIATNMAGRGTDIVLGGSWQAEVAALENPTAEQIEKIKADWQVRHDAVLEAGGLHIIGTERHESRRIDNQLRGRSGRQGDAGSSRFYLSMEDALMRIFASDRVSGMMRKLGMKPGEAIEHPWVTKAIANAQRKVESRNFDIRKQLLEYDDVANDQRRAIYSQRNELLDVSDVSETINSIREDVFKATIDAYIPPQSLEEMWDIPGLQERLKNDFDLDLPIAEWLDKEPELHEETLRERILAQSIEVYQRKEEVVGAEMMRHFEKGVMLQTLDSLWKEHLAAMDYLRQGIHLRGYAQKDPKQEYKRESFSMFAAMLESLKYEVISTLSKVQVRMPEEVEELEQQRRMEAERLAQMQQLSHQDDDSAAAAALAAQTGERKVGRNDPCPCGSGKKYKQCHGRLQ
# Sialic acid-binding Ig-like lectin 9 (Homo sapiens), sequence (Q9Y336 whole entry): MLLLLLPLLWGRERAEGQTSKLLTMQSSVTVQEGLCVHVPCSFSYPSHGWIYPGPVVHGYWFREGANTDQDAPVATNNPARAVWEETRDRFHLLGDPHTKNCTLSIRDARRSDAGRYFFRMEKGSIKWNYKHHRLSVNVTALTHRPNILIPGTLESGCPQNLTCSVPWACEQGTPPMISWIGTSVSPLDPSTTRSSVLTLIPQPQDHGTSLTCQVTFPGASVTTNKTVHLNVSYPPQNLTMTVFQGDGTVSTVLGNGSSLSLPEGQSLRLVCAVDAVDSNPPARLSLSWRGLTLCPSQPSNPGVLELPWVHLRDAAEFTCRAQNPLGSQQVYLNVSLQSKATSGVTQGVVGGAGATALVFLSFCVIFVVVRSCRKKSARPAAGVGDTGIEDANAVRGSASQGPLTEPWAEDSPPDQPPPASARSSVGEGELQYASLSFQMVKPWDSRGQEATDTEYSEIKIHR
smiles,measurement,setting,value
Cc1cc(C)c(CNC(=O)N2CCCC2c2cccn2C)c(=O)[nH]1 (stereo unspecified),PXC50,"[1]; BOTTOM 1.39525403, HILLSLOPE 1.863289847, MAX_EFFECT 51.97132616, TOP 100.0",4.01
same,PXC50,"[1]; BOTTOM -10.14330359, HILLSLOPE 0.427510045, MAX_EFFECT 50.72463768, TOP 100.0",4.22
same,PXC50,[1]; MAX_EFFECT 28.8676236,< 4
same,PXC50,[1]; MAX_EFFECT 30.90211132,< 4
same,PXC50,[1]; MAX_EFFECT 48.51485149,< 4
same,Percent Effect,[2],-1.81%
same,Percent Effect,[3],8.86%
same,Percent Effect,[4],3.05%
same,Percent Effect,[5],2.38%
same,Percent Effect,[6],2.97%
same,Percent Effect,[7],3.66%
same,Percent Effect,[8],10.6%
same,Percent Effect,[9],-3.9%
same,Percent Effect,[10],13.5%
same,Percent Effect,[11],27.9%
same,Percent Effect,[12],-14.4%
c1ccc(C2CCCN(c3cncc(-n4cccn4)n3)CC2)cc1 (stereo unspecified),PXC50,"[1]; BOTTOM 2.059841181, HILLSLOPE 1.067052754, MAX_EFFECT 60.46065259, TOP 100.0",4.15
same,PXC50,"[1]; BOTTOM 3.016481369, HILLSLOPE 1.023719455, MAX_EFFECT 53.04659498, TOP 100.0",4.01
same,PXC50,"[1]; BOTTOM -1.1240017, HILLSLOPE 1.127395441, MAX_EFFECT 50.23923445, TOP 100.0",4.01
same,PXC50,[1]; MAX_EFFECT 41.25412541,< 4
same,PXC50,[1]; MAX_EFFECT 41.30434783,< 4
CN(CC1CC1)c1ccc2ccc(C(=O)NCCc3ccccc3)cn12,PXC50,"[1]; BOTTOM 0.351029795, HILLSLOPE 1.115089004, MAX_EFFECT 62.13151927, TOP 107.5835515",4.12
same,PXC50,"[1]; BOTTOM 1.92078188, HILLSLOPE 1.430695014, MAX_EFFECT 75.69444444, TOP 86.56449287",4.61
same,PXC50,"[1]; BOTTOM 2.657056439, HILLSLOPE 1.351512964, MAX_EFFECT 68.11091854, TOP 100.0",4.19
same,PXC50,"[1]; BOTTOM -1.049582542, HILLSLOPE 1.242411624, MAX_EFFECT 75.16778523, TOP 98.82108854",4.43
same,PXC50,[1]; MAX_EFFECT 50.8411215,< 4
CCc1ccc(-c2cc(C(F)(F)F)nc(N3CCC(N)CC3)n2)cc1,PXC50,"[1]; BOTTOM 0.706388919, HILLSLOPE 2.15610203, MAX_EFFECT 103.8387716, TOP 100.0",4.56
same,PXC50,"[1]; BOTTOM 1.827311561, HILLSLOPE 2.684909792, MAX_EFFECT 98.40510367, TOP 100.0",4.35
same,PXC50,"[1]; BOTTOM 4.066049008, HILLSLOPE 2.434171465, MAX_EFFECT 89.60138648, TOP 100.0",4.34
same,PXC50,"[1]; BOTTOM 4.927859372, HILLSLOPE 1.513560957, MAX_EFFECT 87.5, TOP 100.0",4.46
same,PXC50,"[1]; BOTTOM -3.243969643, HILLSLOPE 5.145586142, MAX_EFFECT 85.90604027, TOP 95.73252463",4.19
